An excerpt weighted towards active compounds, which were near 1.1% of everything screened.
PrP UTR inh – suppresses PrP 5' UTR mRNA reporter expression | cell-based PrP 5' UTR mRNA reporter, plate reader | inhibition, % (no concentration beside the values) | 0.35% of 340,000 active | AID 488862; in the data active = inhibition above about 52%; also: 0 = median of the neutral control wells
PrPC TRFRET – reduces human prion protein on the cell surface | cell surface PrPC, TR-FRET read-out | inhibition, % at 13.8 µM | 0.43% of 370,000 active; in the data active = inhibition above about 24%; also: 0% = median of the test wells and 100% = reference compound wells
MazF activator – MazEF (E. coli) toxin RNase activation; activation, % at 20 µM; AID 504720; 0.32% of 350,000 active; FAM/BHQ RNA-DNA oligo cleavage fluorescence, 5 h; P0AE70; in the data active = activation above about 50%
BJeLR viability – BJeLR cell viability loss. BJeLR (HRASV12) viability, CellTiter-Glo ATP luminescence, 48 h. inhibition, % (concentration not given with the values). 0.17% of 300,000 active. AID 1554; in the data active = inhibition above about 50%
PrPC confirm – confirmation of inhibitors of cell surface human prion protein. 65% of 1,500 active. shares compounds with PrPC TRFRET. inhibition, % at 13.8 µM. cell surface PrPC level, TR-FRET; in the data active = inhibition above about 25%
LD9 tox – counter-screen for PrPc inhibitors: cytotoxicity in LD9 cells | shares compounds with PrPC TRFRET | luminescence viability | inhibition, % at 13.8 µM | 29% of 1,500 active; in the data active = inhibition above about 9.5%
* marks the source's active call; other numbers are inactive results; / = no result shown.

SMILES | PrP UTR inh | PrPC TRFRET | MazF activator | BJeLR viability | PrPC confirm | LD9 tox
Cc1ccc(/C=C2\SC(=S)N(CCC(=O)NCCCN3CCOCC3)C2=O)cc1 | -25 | -6 | -2 | 0 | / | /
COc1ccc(-n2c(COc3ccc(Cl)cc3)nnc2SCC(=O)c2ccc(-c3ccccc3)cc2)cc1 | / | 0 | / | / | / | /
COC(=O)C1=C(C(=O)OC)C2OC1c1cc3ccccc3cc12 | -18 | 45* | 3 | / | 17 | 98*
Cc1ccc(C(=O)NC2CCCCN(Cc3cccc(F)c3)C2=O)cc1 (stereo not drawn) | / | 3 | / | / | / | /
COc1cc(-c2nc3ccc(C)cn3c2NCc2ccccc2)ccc1SC1CCCCC1 | -4 | 25* | -6 | 1 | 14 | 11*
Cc1occc1C(=O)N1CCN(C(=O)C2CCCO2)CC1 (stereo not drawn) | -3 | 47* | -5 | 9 | 5 | -2
CC(C)CC(N)c1csc(Nc2ncccn2)n1 (stereo not drawn) | / | 42* | / | / | 50* | -1
Cc1cc(NC(=O)CSc2nc(C(C)C)nc3ccccc23)no1 | -19 | 118* | 3 | -4 | 124* | -14
O=C(Cc1ccccc1)NNc1ccc2ccccc2c1 | -32 | 30* | 6 | 13 | 13 | 0
Brc1ccc(-c2nnc3sc(CNCc4ccc5c(c4)OCO5)cn23)cc1 | -6 | -9 | -2 | -3 | / | /
COc1ccc(C=NNc2ccc([N+](=O)[O-])cc2S(=O)(=O)Nc2ccccc2C(=O)O)cc1OC | 1 | -9 | -12 | / | / | /
CCc1ccccc1Nc1nn2c(=O)c3ccc(C(=O)NCc4ccccn4)cc3nc2s1 | -3 | 38* | 7 | -12 | 25* | -7
CC(=O)N=c1sc2nc3ccccc3nc2n1N(C(C)=O)C(C)=O | -12 | 28* | 0 | -6 | 37* | 3
Cc1onc(-c2ccccc2Cl)c1C(=O)Nc1nnc(-c2ccc(Br)cc2)s1 | -11 | 26* | -34 | 3 | 41* | -5
CCOC(=O)[C@]12CCCC=C1N(CCCOC)C(=O)[C@@H]2CC(=O)NCC1CCCCC1 | / | -4 | / | / | / | /
Cn1c(=O)c(C(=O)CSc2nncs2)c(N)n(Cc2ccccc2)c1=O | 5 | 66* | -13 | 4 | 65* | 2
S=c1nc(-c2ccccc2)n(CCCn2ccnc2)c2c1CCCC2 | -9 | 47* | 12 | -9 | 46* | -2
Cc1cccc(Nc2ncnc3ccc(Br)cc23)c1 | 7 | 26* | -18 | 1 | 31* | -1
O=C(Nc1cc(S(=O)(=O)N2CCOCC2)ccc1N1CCCC1)c1cc2c(s1)CCCC2 | / | 52* | / | / | 75* | -5
COc1ccc(CC(=O)Nc2ccc(N3CCN(c4ccc(OC)cc4)CC3)c(C#N)c2)cc1 | 0 | 25* | 3 | -2 | 40* | 13*
CN(C)S(=O)(=O)c1cccc(NC(=O)CSc2ncnc3ccccc23)c1 | 4 | 51* | -8 | 8 | 77* | -4
Cc1onc(-c2ccccc2Cl)c1C(=O)Nc1nnc(-c2ccc(F)cc2)s1 | -23 | 3 | 5 | 15 | / | /
COC(=O)[C@]12C[C@H](CC(=O)NCc3ccc(OC)c(OC)c3)C(=O)N(CCc3ccc(OC)c(OC)c3)C1=C[C@H](C1CCCC1)O[C@@H]2C | / | -1 | / | / | / | /
Cc1ccc(C(=O)N2CCC[C@@H]2C(=O)N2CCC[C@@H]2C(=O)NCc2ccccc2)cc1C | / | 1 | / | / | / | /
CCN(CC)c1ccc(C=NNC(=O)c2cc(-c3ccc(C)c(C)c3)n[nH]2)c(O)c1 | / | 8 | / | / | / | /
SMILES | PrP UTR inh | PrPC TRFRET | MazF activator | BJeLR viability | PrPC confirm | LD9 tox
COC(=O)C1=C(C(=O)OC)[C@@]2([C@@H](Cc3ccc(C)cc3)Nc3ccccc3)C=C[C@@H]1O2 | / | 67* | / | / | 14 | 98*
O=C(N[C@H](C(=O)N1CCC[C@H]1C(=O)NC1CCCC1)c1ccccc1)c1ccccc1 | / | -1 | / | / | / | /
CNC(=O)COc1ccccc1C(=O)Nc1ccc2c(c1)oc1ccccc12 | -17 | 31* | -36 | 9 | 32* | -2
O=C(NC1CCCCCC1)c1cc(S(=O)(=O)N2CCOCC2)ccc1N1CCCCC1 | -5 | 28* | -1 | -3 | 18 | -3
Cc1ccc(C(=O)NCc2ccncc2)cc1S(=O)(=O)Nc1cccc(C)c1C | -20 | 24* | -3 | -8 | 32* | -3
O=[N+]([O-])c1ccc(/C=N/Nc2ncccc2[N+](=O)[O-])s1 | -17 | -13 | -4 | 8 | / | /
CCOC(=O)[C@@H]1CSCCS(=O)(=O)N1Cc1ccccc1 | / | -3 | / | / | / | /
S=C(Nc1ccccc1)Nc1ccc(Br)cc1 | / | 25* | 2 | 0 | 20 | 5
Cc1cc(C)cc(N(CC(=O)N2CCc3ccccc32)S(=O)(=O)c2c(C)noc2C)c1 | -5 | 1 | 14 | 1 | / | /
C#CCNC(=O)C[C@H]1C[C@@]2(C(=O)OC)C(=C[C@H](COCc3ccccc3)O[C@@H]2C)N(CCC2=CCCCC2)C1=O | / | -8 | / | / | / | /
C[C@@H]1CN([C@@H](C)CO)C(=O)CCCn2nncc2CO[C@@H]1CN(C)C(=O)C1CC1 | / | 0 | / | / | / | /
CC(=O)c1cccc(NC(=O)c2c(F)c(F)c(F)c(F)c2F)c1 | 3 | -4 | 1 | 14 | / | /
Cc1cc(SCCC(=O)O)nc2c(C)cccc12 | -6 | 71* | -4 | -9 | 69* | 4
COc1cccc2c(NCc3ccccc3)nc(-n3c(N)nc4ccccc43)nc12 | / | 70* | / | / | 49* | 98*
CCOc1ccc2[nH]c(C)c(CN3CCOCC3)c(=O)c2c1 | -22 | 32* | -14 | -14 | 3 | -3
COc1ccccc1OCC(=O)OC/C(O)=C(\C#N)c1nc2ccccc2[nH]1 | -27 | 31* | -1 | -6 | 54* | 64*
O=C(COC(=O)CSc1ccc2ccccc2c1Br)NC1CC1 | -9 | 56* | 5 | 1 | 79* | -7
CCOC(=O)c1c(Nc2ccc(OC)cc2)n[nH]c1C | / | -1 | / | / | / | /
Cc1cc(C)cc(N(CC(=O)NC2CCC(C)CC2)S(=O)(=O)c2ccc([N+](=O)[O-])cc2)c1 (stereo not drawn) | / | -1 | / | / | / | /
NC(=O)c1ncn([C@@H]2O[C@H](C(=O)N3CCN(Cc4ccccn4)CC3)[C@@H](O)[C@H]2O)n1 | / | 3 | / | / | / | /
Cc1cc2cc(CNC(=O)c3cccc([N+](=O)[O-])c3)ccc2n1C | -24 | 37* | 10 | 8 | -5 | -5
O=[N+]([O-])c1ccc(-c2ccc(/C=N/c3c(-c4ccco4)nc4ccccn34)o2)c(Cl)c1 | / | / | / | 0 | / | /
Cc1nc2ccccc2n1/N=C/c1ccc([N+](=O)[O-])s1 | -29 | -2 | 49 | 11 | / | /
C[C@H]1O[C@@H](O[C@H]2[C@@H](O)C[C@H](O[C@H]3[C@@H](O)C[C@H](O[C@H]4CC[C@@]5(C)[C@H](CC[C@@H]6[C@@H]5CC[C@]5(C)[C@@H](C7=CC(=O)OC7)CC[C@]65O)C4)O[C@@H]3C)O[C@@H]2C)C[C@H](O)[C@@H]1O | / | / | -2 | / | / | /
CCc1nc(SCC(=O)Nc2ccc(N(C)C)cc2)c2ccccc2n1 | -11 | 61* | 1 | -6 | 81* | -6
COc1ccc(C(C)(C)C)cc1NC(=O)Nc1ccc2c(c1)OCO2 | -7 | 25* | 9 | -5 | 16 | -1
O=C(Nc1ccccc1)c1ccc(CSc2ncccn2)cc1 | -101 | 37* | 2 | 12 | 38* | 2
